# Bioassay records: PubChem, several laboratories
# An excerpt weighted towards active compounds, which were near 1.8% of everything screened.
# SUMO Mot1 rescue: yeast Mot1-301 growth rescue at high temperature, primary screen, SUMOylation pathway inhibitor project, S. cerevisiae, ATP luminescence, 38.5C; S. cerevisiae Mot1-301 growth rescue; percent above DMSO median, 100 means doubled; growth rescue, % at 18.8 µM; hit rate 1% among 320,000;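 active = every valid replicate shows activation above 250% relative to neutral control wells; inactive = the rest, any valid replicate at or below 250%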;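 note: OY570 slx delta 5 strain wells were the positive control but not used for scaling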
# NALP1 yeast inh: NALP1 inflammasome inhibitors in reconstituted yeast, colorimetric, S. cerevisiae, triplicate retest. S. cerevisiae NALP1/ASC/caspase-1 growth, X-gal OD620, 72 h. inhibition, % at 10 µM. hit rate 0.61% among 280,000; in the data active = inhibition mostly above about 24%, no sharp cut-off; inactive = mostly below about 32%
# PolyA inh: polyadenylation inhibitors in yeast reporter cells, primary screen, luminescence, S. cerevisiae; activity score, % at 12 µM; S. cerevisiae SKY197-pL101 polyadenylation reporter, beta-gal luminescence; efflux-impaired pdr1/pdr3 knockout yeast; score 100 = 6 SD above DMSO; AID 1875, 2009; hit rate 0.02% among 300,000;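 active = lowest replicate activity score at least 50, where 100 means six control SD above control mean; inconclusive = lowest score under 50 but half or more replicates reach 50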;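 note: yeast exposed to compound for 9 h at 30 °C; higher score means more reporter readthrough which indicates perturbed polyadenylation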
# NALP3 yeast inh: NALP3 inflammasome inhibitors in reconstituted yeast, primary screen, luminescence, uHTS | Yeast reconstituted NLRP3/ASC/caspase-1, beta-gal luminescence, 24 h | hit rate 0.39% among 330,000 | inhibition, % at 10 µM;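 active = inhibition of 50% or more; inactive = inhibition below 50%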;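 note: plate controls were induced DMSO wells for no effect and uninduced yeast grown without galactose for full effect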
# * marks the source's active call; other numbers are inactive results; u = inconclusive; x = not tested or not shown; ! = not active in a repeat.
SMILES,SUMO Mot1 rescue,NALP1 yeast inh,PolyA inh,NALP3 yeast inh
C1CCCCCC2(CCCCC1)OCC(CN1CCOCC1)O2 (stereo unspecified),3.3,54.0*,-19.9,36.3
CCc1ccc(-c2nc(CSCC(=O)NCCCN3CCCC3=O)c(C)o2)cc1,317.6,4.1,-1.3,-4.5
CCCCC(=O)Nc1ccc(C2C(=O)c3ccccc3C2=O)cc1,27.9,x,2.2,8.3
Cc1ccc(NC(=O)COC(=O)Cn2c(C)csc2=O)c([N+](=O)[O-])c1,-21.5,x,7.9,8.2
Cc1c(C(=O)Nc2nc3ccccc3[nH]2)oc2ccc(Br)cc12,-0.4,5.2,-10.2,-11.2
COCCn1cc(C(=S)N2CCOCC2)c2ccccc21,-1.2,33.3*,1.8,-0.1
Cn1c2ccccc2c(=O)c2c(=O)n(C3CCCCCC3)c(C3CCCCC3)nc21,x,45.4,-4.5,x
O=C(CCC1COc2ccccc2O1)NC1CCCCC1 (stereo unspecified),398.3,40.7*,6.4,19.4
COc1ccc(C(=O)c2c[nH]c(C(=O)NCCCn3ccnc3)c2)cc1,9.2,-1.8,12.0,5.4
CCC(=O)N1N=C(c2ccc(C)cc2)CC1c1ccco1 (stereo unspecified),193.2,20.4,16.0,22.8
CCC(=O)OCC(=O)c1c(N)n(Cc2ccccc2)c(=O)n(C)c1=O,-12.1,32.1*,6.8,18.3
CNC(=O)c1nnsc1S(=O)c1ccc(Cl)cc1 (stereo unspecified),x,92.7*,-36.1,40.7
CC(NC(=O)c1ccc(Br)cc1)c1ccccc1 (stereo unspecified),19.6,16.4,70.1*,14.4
CN(C)c1ccnc(Oc2ccccc2)c1C#N,x,1.4,x,x
COc1ccc(-c2noc(CN(C(=O)c3ccc4c(c3)OCO4)C(C)C)n2)cc1OC,6.2,x,26.2,26.9
OC(CN1CCN(Cc2ccccc2)CC1)Cn1c2ccccc2c2ccccc21 (stereo unspecified),-7.7,50.4*,-9.9,30.8
Cc1ccc(NC(=S)NCC2CCCO2)cc1 (stereo unspecified),-9.0,32.9*,-2.2,-1.3
Nc1c(N=Nc2ccccc2F)c(=O)[nH]n1-c1ccccc1,-20.6,1.7,13.1,32.9
Cc1c(NC(=O)c2ccc(F)cc2)c(=O)n(-c2ccccc2)n1C,-21.6,35.8*,-7.5,17.0
BrC(/C=C\c1ccccc1)=N/Nc1nc(N2CCOCC2)nc(N2CCOCC2)n1,320.4*,-11.3,10.8,21.4
CC(NC(=O)c1ccco1)C1CCCO1 (stereo unspecified),-2.6,44.0*,7.5,-2.9
O=C1C=CC(=O)N1c1ccc(OC(F)F)cc1,76.0,111.8*,x,x
CCOC(=O)c1c(C)n(C)c2ccc(OC)c([N+](=O)[O-])c12,10.5,22.1*,-8.6,17.0
COc1cc(/C=N/O)cc(Cl)c1OC,327.8*,12.2,-1.5,8.7
CN(C)CCCNc1cc(-c2ccccc2)nc2cc(-c3cccc(F)c3)nn12,85.0,25.8*,8.8,39.0
SMILES,SUMO Mot1 rescue,NALP1 yeast inh,PolyA inh,NALP3 yeast inh
OC(COC(c1ccc(Cl)cc1)c1ccc(Cl)cc1)CN1CCN(c2ccccn2)CC1 (stereo unspecified),-26.6,44.7*,25.5,19.5
COc1ccc(CNC(=O)CN(Cc2ccc(OC)cc2)C(=O)CCC(=O)Nc2nccs2)cc1,206.9,-3.0,-7.4,12.5
Clc1ccccc1CN1CCN(CCCc2ccccc2)CC1,x,21.5*,2.4,x
C=CCSC(=S)NC1CCS(=O)(=O)C1 (stereo unspecified),-9.9,82.5*,6.3,24.7
O=C(NCc1ccc(F)cc1)c1c(O)c2cccc3c2n(c1=O)CCC3,10.1,2.4,4.3,15.8
COc1ccc(OCc2cc(C(=O)N3CCN(CC4CC4)CC3)no2)c(Cl)c1,1.4,28.4*,-3.0,17.9
O=C(c1ccc(COc2ccc3ccccc3c2)o1)N1N=C(C(F)F)CC1(O)C(F)F (stereo unspecified),0.9,x,3.5,8.7
COc1ccc(Cl)c(NC(=O)Nc2c(C)n(-c3ccccc3)c(=O)n2C)c1,-16.3,9.8,2.5,8.5
CC1CCN(S(=O)(=O)c2nnc(NC(=O)COc3ccccc3)s2)CC1,292.5*,22.1,-5.3,6.1
N/C(=N\OC(=O)c1ccncc1)c1cccc([N+](=O)[O-])c1,-13.3,19.1,-0.3,5.1
Cc1c(C2(O)CCCCC2)[nH]c2ccc(C(F)(F)F)cc12,301.2*,x,x,44.6
CC1=CC(C)(C)N(C(=O)CCl)c2ccccc21,-12.5,28.0*,7.8,-2.1
O=C(NCc1ccco1)c1ccc2c(c1)N(Cc1ccccc1)CCS2,13.8,15.5,0.1,-1.3
Cc1cccc(OCCCC(=O)Nc2ccc(N(C)C)cc2)c1,37.5,14.2,-3.4,20.3
O=C(COC(=O)C1CCCC1)NCc1ccc(Cl)cc1,-6.4,-27.2,3.4,-12.6
CCS(=O)(=O)N1CCC(C(=O)NCc2cc(OC)ccc2OC)CC1,1.1,40.6*,-6.5,4.6
CCC1CCCCN1C(=O)CSc1nnc(-c2ccc(OC)cc2)o1 (stereo unspecified),-14.1,43.6*,-4.8,10.0
O=C(Sc1cccc2cccnc12)c1ccc(F)cc1,x,-13.8,x,43.1
COc1ccccc1NS(=O)(=O)CC12CCC(CC1=O)C2(C)C (stereo unspecified),0.2,41.5*,-10.1,0.6
Cc1cccc(C(=O)N2CCc3cc(-c4nc(NC(=O)Cn5nnc6ccccc6c5=O)sc4C)ccc32)c1,378.3*,-2.1,1.6,-12.0
CCN1CCN(c2nc3c(C)cccn3c(=O)c2/C=C(\C#N)S(=O)(=O)c2ccccc2)CC1,-12.7,1.7,3.3,23.0
O=P(c1ccccc1)(c1ccccc1)c1ccc(O)cc1,348.9*,11.3,3.4,14.6
Cc1ccsc1C(=O)NNC(=O)CCN1CCN(c2ccccc2)CC1,10.0,x,13.5,7.4
COc1ccc(CCNC(=O)C2CCN(C(=O)c3ccc([N+](=O)[O-])cc3)CC2)cc1,314.1*,-18.5,5.8,5.9
Cc1ccc(/C=N/N=C/c2ccc(C)cc2)cc1,73.2,35.7,24.8,34.5
SMILES,SUMO Mot1 rescue,NALP1 yeast inh,PolyA inh,NALP3 yeast inh
CCOC(=O)C1(N(CC)CC)Sc2cc(C)ccc2NC1=O (stereo unspecified),126.6,9.5,-8.9,26.1
O=c1c(-c2ccnn2-c2ccccc2F)cnc2n1CCS2,1.0,-34.6,7.6,4.0
Cc1ccc(/C=C(/C#N)C(=O)NC(=O)Oc2ccccc2)cc1,-5.3,26.1,16.5,12.7
CCOc1cccc(/C=C(\C#N)C(=O)NC2CC2)c1,38.8,x,-3.8,8.4
O=C1CC(C(=O)N2CCN(c3ccccc3O)CC2)CN1Cc1ccccc1 (stereo unspecified),0.5,x,22.7,20.2
CC(=O)c1ccc(N/N=C2/CCCNC2=O)cc1,2.7,-10.3,-5.9,23.5
CCC1SC2=NC(C)=C(C(=O)OC)C(c3ccc(C(=O)OC)cc3)N2C1=O (stereo unspecified),-20.0,-14.5,2.0,8.9
Cc1ccccc1OCC(O)Cn1c(=N)n(CCN2CCOCC2)c2ccccc21 (stereo unspecified),10.0,42.8*!,-3.0,-1.0
COc1ccc(N2CCN(CCC(O)c3ccc4ccccc4c3)CC2)cc1 (stereo unspecified),22.1,39.6*,-6.3,28.5
O=S(=O)(c1ccccc1Br)N1CCN(c2ncccn2)CC1,17.5,36.0*,5.8,41.5
